Gli-Sufu antag = blocks Gli-Sufu signaling in a luciferase reporter; Sufu-KO-LIGHT fibroblasts, Gli luciferase reporter luminescence; 340,000 compounds, 0.74% hits; inhibition, % at 5 µM;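 active means inhibition above about 55%, limit read from the data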;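 further: 0% = DMSO-treated cells and 100% = wells with medium but no cells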
Mdm2-MdmX inh = disrupts the human Mdm2-MdmX interaction. inhibition, % at 8 µM. AID 485346. SaOS-2 split-luciferase Mdm2/MdmX complementation, luminescence. 330,000 compounds, 3% hits;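 active means inhibition of at least 50% at 8 µM in the primary screen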
Target sequence (O15151 whole entry, looked up): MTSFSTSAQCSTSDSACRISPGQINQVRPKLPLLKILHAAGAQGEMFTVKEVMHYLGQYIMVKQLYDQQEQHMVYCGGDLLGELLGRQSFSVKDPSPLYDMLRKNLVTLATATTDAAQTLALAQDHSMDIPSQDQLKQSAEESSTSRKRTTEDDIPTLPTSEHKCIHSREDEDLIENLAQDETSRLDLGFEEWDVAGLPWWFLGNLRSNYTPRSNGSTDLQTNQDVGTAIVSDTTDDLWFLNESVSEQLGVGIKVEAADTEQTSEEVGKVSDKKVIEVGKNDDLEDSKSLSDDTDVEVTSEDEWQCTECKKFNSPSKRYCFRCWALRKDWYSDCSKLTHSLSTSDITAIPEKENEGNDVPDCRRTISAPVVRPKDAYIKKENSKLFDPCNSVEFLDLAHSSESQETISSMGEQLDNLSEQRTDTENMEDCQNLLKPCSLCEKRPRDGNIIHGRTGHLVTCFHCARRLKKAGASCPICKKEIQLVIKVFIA
Target sequence (Q00987 whole entry, looked up): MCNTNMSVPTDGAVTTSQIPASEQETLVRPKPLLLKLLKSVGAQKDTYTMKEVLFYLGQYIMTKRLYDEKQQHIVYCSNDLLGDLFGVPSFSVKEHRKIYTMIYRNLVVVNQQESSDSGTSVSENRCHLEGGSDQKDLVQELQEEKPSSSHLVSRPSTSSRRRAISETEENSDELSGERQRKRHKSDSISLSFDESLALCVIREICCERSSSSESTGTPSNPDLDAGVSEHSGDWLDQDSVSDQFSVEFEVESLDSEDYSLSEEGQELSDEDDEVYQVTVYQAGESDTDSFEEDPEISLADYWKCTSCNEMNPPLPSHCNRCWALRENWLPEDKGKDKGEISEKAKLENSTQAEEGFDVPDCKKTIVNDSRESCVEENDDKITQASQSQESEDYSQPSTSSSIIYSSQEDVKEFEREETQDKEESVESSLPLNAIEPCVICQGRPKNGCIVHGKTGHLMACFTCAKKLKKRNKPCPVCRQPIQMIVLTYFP
Jurkat NFkB inh = lowers PMA/ionomycin-induced NF-kB signal in Jurkat cells; inhibition, % at 4 µM; PMA/ionomycin-induced NF-kB luciferase reporter, luminescence; AID 435003; 330,000 compounds, 0.53% hits; in the data active means inhibition above about 50%
Shn3 3UTR inh = inhibitors of Schnurri-3 3'UTR reporter in osteoblasts | Clone20 osteoblast Shn3 3'UTR firefly luciferase, 24 h | inhibition, % at 12.5 µM | 360,000 compounds, 0.52% hits;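 active means mean inhibition of at least 75% with every replicate also reaching 75%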;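 further: 0% = median of neutral control wells and 100% = pilot-screen positive control compound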
697 NFkB inh = lowers PMA/ionomycin-induced NF-kB signal in 697 B cells | 697 B-cell NF-kB luciferase reporter, 16 h | inhibition, % at 4 µM | 330,000 compounds, 0.33% hits | AID 435022; in the data active means inhibition above about 35%
Jurkat NFkB conf = lowers PMA/ionomycin-induced NF-kB signal in Jurkat cells | AID 435020 | shares compounds with Jurkat NFkB inh | inhibition, % at 4 µM | Jurkat NF-kB luciferase, 16 h | 2,700 compounds, 27% hits;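 active means inhibition reaching about 45% at 4 µM in either replicate, limit read from the data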;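 further: plate controls were PMA/ionomycin stimulated DMSO wells for no effect and unstimulated DMSO wells for full effect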
Starred values were filed as active, the others as inactive; · = no result shown. Hits are enriched below; roughly 3.8% of the tested compounds scored in any of these assays.

SMILES	Gli-Sufu antag	Mdm2-MdmX inh	Jurkat NFkB inh	Shn3 3UTR inh	697 NFkB inh	Jurkat NFkB conf
O=C(Nc1ccc2ccccc2c1)c1cccc(F)c1	-94	-191	-200	-119	-221	-127
Cc1ccc(O)c(NC(=O)CSc2ccc(Cl)cc2)c1	21	26	69*	26	-12	35
COC(=O)c1ccc(NC(=O)c2cc(-c3ccccn3)nc3ccccc23)cc1	-12	26	0	-5	4	·
O=C(CCCN1C(=O)/C(=C\c2ccccc2)SC1=S)Nc1cccc(C(=O)O)c1	-4	1	0	5	16	·
COc1ccc(N(C(=O)c2ccco2)C(C(=O)NC2CCCCC2)c2cccs2)cc1OC (centres undefined)	-101	22	-8	-3	18	·
Cc1nnc(NC(=O)Nc2cccc(Cl)c2)s1	-44	16	-35	-36	-54	·
Oc1ccc(-c2nccs2)cc1	-31	·	·	5	·	·
Cc1cc(C)c(NN=c2c(=O)c3ccccc3c2=O)c(C)c1	-15	-93	-190	-62	-133	-62
CCOC(=O)c1cc(NC(=O)c2ccc(C)cc2)c(=O)oc1-c1ccccc1	8	-3	8	6	9	·
CCCCc1ccc(NC(=O)c2cnccn2)cc1	-71	-162	-156	-10	-206	-105
O=C(NCc1ccc(N2CCCC2=O)cc1)c1cc(COc2c(F)cccc2F)on1	0	-13	11	-8	-57	·
COc1ccc(CC(N)c2csc(NC(=O)c3cccs3)n2)cc1 (centres undefined)	·	·	·	15	·	·
Cn1ccc2c(-c3cccc(C=O)c3)cc3c(c21)C1CCC3O1 (centres undefined)	·	·	·	1	·	·
c1ccc2c(c1)oc1c(Nc3ccc(CN4CCOCC4)cc3)ncnc12	14	-50	-155	-6	-141	-117
COc1ccc(N/C=C/C(=O)c2ccc(Cl)cc2)cc1	-91	-125	-174	-65	-195	-1
COc1cccc(CC(=O)OCC(=O)NNC(=O)c2ccc(Br)cc2)c1	-5	-3	3	-16	9	·
O=C(NCC1CCCO1)c1cc([N+](=O)[O-])ccc1N1CCC(Cc2ccccc2)CC1 (centres undefined)	5	2	10	19	5	·
O=C(Nc1cccc2ccccc12)OC1C=CS(=O)(=O)C1 (centres undefined)	2	25	90*	12	-45	65*
Cc1cc(NC(=O)CSc2nc(C3CC3)nc3sc(C)c(C)c23)no1	2	34	51*	-20	-55	7
Cc1cccc(C(=O)NCC(=O)N2CCN(S(=O)(=O)c3cc(C)ccc3C)CC2)c1	-2	9	-5	-4	7	·
CC(SC(C)C(=O)NN=Cc1cccc(Cl)c1)C(=O)NN=Cc1cccc(Cl)c1 (centres undefined)	7	·	·	30	·	·
Cc1cc(NC(=O)COC(=O)c2ccc(S(=O)(=O)N3CCCc4ccccc43)cc2)no1	20	41	51*	31	-26	39
CCCn1c(C)cc(C(=O)Cn2nnc3ccccc3c2=O)c1C	-96	-100	-127	-63	-176	·
COCC(=O)Nc1cc(C)c2c(=O)oc3ccccc3c2n1	-6	-3	-16	18	10	·
Cn1c(=O)c2[nH]c(C(O)c3ccc(Cl)cc3)nc2n(C)c1=O (centres undefined)	-5	·	·	11	·	·
SMILES	Gli-Sufu antag	Mdm2-MdmX inh	Jurkat NFkB inh	Shn3 3UTR inh	697 NFkB inh	Jurkat NFkB conf
Oc1ccccc1-c1cc(-c2ccccc2)no1	15	-193	-165	-108	-109	-150
CC1(C)CC(=O)C2=C(C1)OC1=C(C(=O)CC(C)(C)C1)C2c1ccc(O)c([N+](=O)[O-])c1	-1	13	10	4	0	·
O=C(CSc1nnc(CNC(=O)c2c(F)cccc2Cl)o1)NCc1ccc(F)cc1	44	-8	5	5	3	·
Cc1ccc(OCC(=O)NCCNC(=O)c2ccccn2)cc1	7	2	2	1	10	·
C[C@@H]1CC[C@]2(C(=O)O)CC[C@]3(C)C(=CCC4[C@]56CC[C@@](O)(OC5)C(C)(C)C6CC[C@]43C)C2[C@H]1C (some centres undefined)	-5	29	1	2	-5	·
Cc1ccc(S(=O)(=O)N(CC(=O)NCc2ccccc2Cl)C(=O)N2CCN(C)CC2)cc1	-13	6	14	-4	14	·
CCOC(=O)c1cnc(Nc2nc3ccccc3o2)nc1CSc1nnc(C)s1	-48	45	-33	-29	-97	·
Cc1cccc(N2CCN(C(=O)c3cccc(S(=O)(=O)N4CCOCC4)c3)CC2)c1C	5	34	13	39	-13	·
COCCNC(=O)c1cc2c(=O)n3cccc(C)c3nc2n1C	-7	25	47	6	-12	·
CC1CC(C)CN(S(=O)(=O)c2ccc(NC(=O)[C@@H]3CCCN3C(=O)c3cccs3)cc2)C1 (some centres undefined)	1	10	9	62	-6	·
O=C(COc1ccccc1C(=O)O)Nc1ccc(SC(F)F)cc1	3	7	-5	-5	5	·
Cc1ccc2occ(/C=N/NC(=O)c3ccc(Cl)cc3)c(=O)c2c1	0	37	14	1	-16	·
CCCNc1nc2c(c(=O)n(C)c(=O)n2C)n1CCc1ccccc1	32	13	18	57	-40	·
COc1cc(C(=O)Nc2ccc(N3CCCS3(=O)=O)cc2)c([N+](=O)[O-])cc1OC	-6	-25	-5	-15	18	·
O=C(c1cc(COc2ccc3ncccc3c2)on1)N1CCCC(O)C1 (centres undefined)	29	-12	7	53	1	·
COc1cc(C(=O)NC(=S)Nc2ccc(N3CCCC3)cc2)cc(OC)c1OC	-4	-24	10	-1	-22	·
Cc1cc(N2CCOCC2)nc(NCc2ccccc2)n1	49	23	20	76	-31	·
C=C(CC[C@@H](O)C(C)(C)O)[C@H]1CC[C@]2(C)[C@@H]1CCC1[C@@]3(C)CC[C@H](O)C(C)(C)C3CC[C@]12C (some centres undefined)	5	28	5	0	-14	·
O=C(COc1ccccc1-c1ccccc1)N/N=C/c1cccc2ccccc12	44	32	56*	12	22	51*
Cc1ccc(N/C=C(/C#N)c2ccsc2)cc1C	-10	-250	-172	-93	-161	-48
Cc1cc2c(cc1C)C(c1cc(Br)ccc1F)CC(=O)N2 (centres undefined)	-5	40	57*	16	-27	16
O=C(/C=C/c1cc([N+](=O)[O-])ccc1OC(F)F)Nc1ccc(OC(F)F)cc1	7	10	0	23	6	·
Clc1ccc(OCCCCCN2CCOCC2)cc1	13	-5	-2	-2	-1	·
OC(CN1C2=NCCCN2c2ccccc21)c1ccc2c(c1)OCO2 (centres undefined)	-17	-26	-5	-5	4	·
Cc1c(C(=O)N2CCC[C@H]2CO)oc2c(F)cccc12	·	-29	-36	-32	-40	·
SMILES	Gli-Sufu antag	Mdm2-MdmX inh	Jurkat NFkB inh	Shn3 3UTR inh	697 NFkB inh	Jurkat NFkB conf
Cc1c(C(=O)OCc2ccc(F)cc2)sc2nc3n(c(=O)c12)CCC3	-13	2	-25	-7	-38	·
Cc1cc(NC(=O)CSc2nc(C(C)(C)C)nc3ccccc23)no1	2	19	57*	1	-62	20
CS(=O)(=O)Nc1cccc(NC(=O)C2Cc3c(-c4ccco4)ccnc3O2)c1 (centres undefined)	·	·	·	55	·	·
CCN(Cc1ccccc1)c1ccccc1	3	·	·	-3	·	·
CCOc1nc2cnccc2n(CC(=O)Nc2cccc(C)c2C)c1=O	7	5	-1	-2	16	·
CCOc1ccc(C(=O)/C=C/c2ccc(OC)c(OC)c2)cc1	2	22	12	-29	14	·
C[C@H](CO)N1C[C@H](C)[C@@H](CN(C)S(=O)(=O)c2ccc(F)cc2)Oc2ccc(NC(=O)Nc3ccccc3)cc2C1=O	1	34	-2	10	24	·

Assay outcomes deposited in PubChem by several laboratories.
